# In PubChem BioAssay AID2685 (National Center for Advancing Translational Sciences (NCATS), 2010):
# Screen size: about 320,000 compounds; about 2,100 (0.66%) were called active. Roughly 53% stayed inconclusive and do not appear here. The sample holds actives, similar compounds and a random draw of the others, so the mix is not that of the screen. Calls come from the whole dose curve; as a rule, active = well fitted inhibition curve with a large enough effect in the signal ratio, with a control signal flat (not every such curve was filed as active); inconclusive = small, poorly fitted or top-dose-only effect, or effect the other way, or a change in a side signal; inactive = flat fitted curve, though single readings scatter; the % refers to the signal ratio.
# Assay: qHTS Assay for Lipid Storage Modulators in Drosophila S3 Cells;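 for cell number change: cells counted by Cell Tracker Red CMTPX staining in the red channel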; for lipid storage change, negative = inhibition: % is set by controls: 0 for no effect and ±100 for the full control effect
# Conditions: BODIPY lipid droplet fluorescence, 18-24 h, cells fed with added oleic acid; cell number change: measured here: cell count max response; series mostly up to 46.1 µM
# Procedure, shortened: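 Drosophila S3 cells got compounds at several concentrations plus oleic acid (400 uM solution). Laser-scanning cytometry with 488 nm excitation read lipid droplets at 500-530 nm and cells at 575-640 nm. Percent activity was relative to 20 uM Triacsin C.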
# Potency is the fitted concentration of half-maximal effect.
Compound,Potency,cell number change,"lipid storage change, negative = inhibition"
COC(=O)c1sc(N)c(C(=O)OC)c1COC(=O)C12CC3CC(CC(O)(C3)C1)C2,inactive,-15.1%,
CCOC(=O)C1=C(C)NC(=O)NC1c1ccc(OC(=O)c2ccco2)cc1 (stereo unspecified),inactive,-14%,
CCC(=O)N1CCN(c2ccc(Cl)cc2NC(=O)Cc2ccccc2)CC1,inactive,12.9%,
Cc1cc(Cl)ccc1NC(=S)NCCc1ccc(Cl)cc1,16.4 µM (active),-20.6%,
Cc1nc2nc(NC(=O)c3ccco3)nn2c(C)c1Cl,inactive,16.3%,
Cc1cccc(C)c1NC(=O)CN(C)C(=O)c1cccc(S(=O)(=O)N2CCN(C)CC2)c1,,10.4%,-25% [at 0.0737 µM] (inactive)
NC(=O)c1cc(C(=O)Cc2ccc(Cl)cc2)c[nH]1,inactive,23.6%,
O=C(O)c1cccc(S(=O)(=O)Nc2ccc3oc(=O)sc3c2)c1,inactive,4.14%,
CCOC(=O)C1=C(COC(=O)/C=C/c2cc(OC)c(OC)c(OC)c2)NC(=O)NC1C (stereo unspecified),18.4 µM (active),4.86%,
CCn1cc(/C=N/O)c(C)n1,inactive,7.41%,
CCN1CCN(c2ccccc2NC(=O)C(C)Oc2ccc(C(C)=O)cc2)CC1 (stereo unspecified),18.4 µM (active),-13.7%,
CCOC(=O)Cn1nc(C)c([N+](=O)[O-])c1C,inactive,2.33%,
O=C(NCCc1csc(-c2cccnc2)n1)c1ccco1,,14.6%,1.09% [at 9.22 µM] (inactive)
COc1cccc(Oc2cn[nH]c2-c2ccc(OCC(=O)NN)cc2O)c1,inactive,0.872%,
O=C1/C(=C\c2ccccc2)CCc2c1[nH]c1ccccc21,inactive,,
CC1(C)Cc2c(sc3ncnc(NN)c23)CO1,inactive,28.8%,
O=C(O)CCCC(=O)Nc1nc(-c2ccc(F)cc2)cs1,inactive,,
CCOC(=O)CN1NC2(CCC(C)CC2)NC1=S (stereo unspecified),18.4 µM (active),16.5%,
CCC(C)[C@H](NC(=O)NCc1ccccc1Cl)C(=O)OC (stereo partly specified),inactive,-19%,

Compound,Potency,cell number change,"lipid storage change, negative = inhibition"
Cc1nc(CS(=O)(=O)c2ccccc2)cc(Sc2ccc(Cl)cc2)n1,inactive,,
O=C(O)C1CCCN1C(=O)Oc1ccccc1 (stereo unspecified),23.1 µM (active),0.79%,
O=C(CCN1C(=O)/C(=C/c2cccs2)SC1=S)Nc1ccccc1O,3.66 µM (active),13.5%,
O=C(c1ccccc1)N1CCN(c2ccccc2F)CC1,inactive,,
NC(=O)N/N=C(/CCCCCC/C(=N\NC(N)=O)c1ccccc1)c1ccccc1,inactive,2.15%,
CCOc1ccccc1OCC(=O)Oc1ccc(C)c(C)c1,inactive,18.7%,
O=C(Nc1ccccc1)N1CCN(c2nc3ccccc3s2)CC1,inactive,,
CC(C)[C@H](NS(=O)(=O)c1ccc(Cl)cc1)C(=O)OCC(=O)c1c(N)n(C)c(=O)n(C)c1=O,29.1 µM (active),-5.89%,
CCc1ccccc1Nc1nc(N)nc(COC(=O)CCS(=O)(=O)c2ccccc2)n1,inactive,,
O=C(NCc1ccc(F)cc1)C1CC(=O)N(CCc2ccccc2)C1 (stereo unspecified),inactive,15.8%,
COc1ccc(C2=NS(=O)(=O)N(C)C(C(=O)Nc3ccc(C(C)=O)cc3)=C2)cc1OC,inactive,3.67%,
COc1ccc(C2=CC(=O)C[C@H](c3ccc(F)cc3)C2)cc1F,inactive,,
O=C(Nc1nnc(C2=COCCO2)o1)c1ccc(S(=O)(=O)N2CCOCC2)cc1,inactive,17.2%,
COc1ccc(C(=O)N(Cc2ccco2)Cc2cccs2)c(O)c1,inactive,11%,
COc1ccc(CNS(=O)(=O)c2ccc(-n3cnnn3)c(C)c2)cc1,18.4 µM (active),-1.28%,
COc1ccc(CCNC(=O)C(NC(=O)OCc2ccccc2)C(C)C)cc1OC (stereo unspecified),inactive,2.79%,
CC(=O)Cn1c(C(F)(F)F)nc2ccccc21,inactive,-7.24%,
O=C(NCCc1ccccc1)/C(=C\c1ccc([N+](=O)[O-])cc1)NC(=O)c1ccco1,inactive,,
Cc1cc(OCCCn2cnc3ccccc3c2=O)ccc1[N+](=O)[O-],inactive,0.141%,

Compound,Potency,cell number change,"lipid storage change, negative = inhibition"
Cc1cc(CN2CCC(N3CCC(C(=O)NC4CC4)CC3)CC2)cc(C)c1O,inactive,-10.6%,
CN(C(=O)COc1ccccc1)C1CCS(=O)(=O)C1 (stereo unspecified),inactive,-15.6%,
Cc1ccc2cc(CCNC(=O)c3ccc(S(=O)(=O)N4CCCCC4)cc3)c(=O)[nH]c2c1,,17.8%,20.6% [at 9.22 µM] (inactive)
COc1ccccc1Nc1nnc(SCC(=O)c2cc(C)n(CC3CCCO3)c2C)s1 (stereo unspecified),inactive,4.55%,
Cc1[nH]c2ccccc2c1/C=N/NC(=O)C1CC1(c1ccccc1)c1ccccc1 (stereo unspecified),inactive,-28.5%,
COc1cc(NC(=O)COc2ccccc2Cl)ccc1NC(=O)c1cccs1,4.61 µM (active),,
Cc1ncc(CO)c(/C=N/NC(=O)c2ccc(O)cc2)c1O,inactive,19.8%,
CC(=O)Nc1cccc(-c2nc3ccccc3o2)c1,inactive,,
COc1ccccc1N(CC(=O)NCc1ccc(F)cc1)C(=O)CCC(=O)Nc1nccs1,inactive,-10.4%,
COc1cc(C(=O)NCc2nnc(SCC(=O)N3CCCCC3)o2)cc(OC)c1OC,18.4 µM (active),4.42%,
CCCCN1C2CCCC1CC(NC(=O)c1cccc(Cl)c1)C2 (stereo unspecified),inactive,-7.62%,
COCCn1c(-c2ccccc2)nc(=S)c2c1CC(C)(C)OC2,inactive,,
Cc1onc(-c2ccncc2)c1C(=O)O,20.6 µM (active),-5.32%,
CCOC(=O)c1cc2c(=O)n3cccc(C)c3nc2n(CCCOC)c1=NC(=O)c1cccnc1,inactive,-8.27%,
COc1ccc(S(=O)(=O)N(C)CC(=O)N2CCCC2)cc1,inactive,-6.74%,
Cn1ccnc1SCC(=O)c1ccc(Cl)cc1,inactive,1.94%,
COc1ccccc1-n1c(SCC(=O)N2CCCCC2)nc(O)c(Cc2ccccc2)c1=O,inactive,-4.53%,
O=C(COc1ccc(Br)cc1)N1CCNC1=O,inactive,-1.77%,
